# According to PubChem BioAssay (Tox21):
# Values without a mark were called inactive. Inconclusive results are not listed. Where a call stands in place of a potency, no number is given. Active and inactive are the calls of the source. Unless noted, calls come from the whole dose curve.
# Key:
# [1] = Nuclear factor erythroid 2-related factor 2/antioxidant responsive element (Nrf2/ARE) small molecule agonists: qHTS cell viability counter screen in human keratinocytes (AID 1919968; active = well fitted curve in the direction sought with a large enough effect in the repeat runs; an effect the other way counts as inactive or inconclusive; note: nearly all actives have a fitted effect of over 55% in size; note: potency is the fitted concentration of half-maximal effect)
# Method in brief: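 KeratinoSens HaCaT cells, 1,500/well, preincubated 5 h, then exposed to compounds in DMSO for 23 h at 37 C/5% CO2. Viability read as CellTiter-Fluor fluorescence after 1 h, in the same wells as the ARE-luciferase read.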
# [2] = Nuclear factor erythroid 2-related factor 2/antioxidant responsive element (Nrf2/ARE) small molecule agonists: luciferase reporter gene qHTS assay in human keratinocytes (AID 1919969); note: nearly all actives have a fitted effect of over 35% in size; note: potency is the fitted concentration of half-maximal effect
# [3] = target: KiSS-1 receptor (Homo sapiens) (UniProt Q969F8); assay: Human kisspeptin (KISS1R) small molecule agonists, calcium flux assay in KISS1R-HEK293 cells (AID 1920064; active = well fitted curve in the direction sought with a large enough effect in the repeat runs; an effect the other way counts as inactive or inconclusive)
# KiSS-1 receptor (Homo sapiens), sequence (Q969F8 whole entry, looked up): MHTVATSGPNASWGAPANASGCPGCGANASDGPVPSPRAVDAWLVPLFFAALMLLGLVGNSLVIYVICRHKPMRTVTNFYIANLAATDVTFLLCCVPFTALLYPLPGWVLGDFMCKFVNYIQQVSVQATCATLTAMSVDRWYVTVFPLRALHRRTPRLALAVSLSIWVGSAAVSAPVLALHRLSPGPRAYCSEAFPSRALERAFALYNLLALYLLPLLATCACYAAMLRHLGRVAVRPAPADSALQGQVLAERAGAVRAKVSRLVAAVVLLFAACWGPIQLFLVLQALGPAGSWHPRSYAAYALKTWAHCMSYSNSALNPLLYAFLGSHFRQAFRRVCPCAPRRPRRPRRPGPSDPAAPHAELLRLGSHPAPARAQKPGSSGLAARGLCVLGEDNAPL
# Method in brief: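 HEK293 cells stably expressing human KISS1R were loaded with calcium dye for 1 h at 37 C, then given compound; fluorescence (Ex/Em 480/540) was read kinetically for 3 min. Fifteen concentrations, triplicate.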
# [4] = G protein-coupled receptor (GPCR) small molecule agonists, calcium flux assay: HEK293 wild type cell line counter screen (AID 1920065)
# Method in brief: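 Wild-type HEK293 cells plated 18 h, loaded with calcium dye 1 h at 37 C, then compounds added in agonist mode (ATP as positive control). Kinetic fluorescence Ex/Em 480/540 recorded 3 min at 1 sec intervals; 15 concentrations, triplicate.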
# [5] = p53 small molecule agonists, cell-based qHTS assay with human liver microsomes (AID 1963577);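 note: p53 response element beta-lactamase reporter cells with liver microsomes plus NADPH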
# Method in brief: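 With metabolic activation: human liver microsomes (0.5 mg/mL final) plus NADPH (0.5 mg/mL final) added alongside compounds to p53RE-bla cells; 16 h 37 C exposure; beta-lactamase read by LiveBLAzer fluorescence.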
# [6] = p53 small molecule agonists, cell-based qHTS assay with rat liver microsomes (AID 1963578)
# Method in brief: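 Metabolic activation by rat liver microsomes and NADPH, each 0.5 mg/mL final, added right after compounds to p53RE-bla reporter cells (4,000/well, plated 5 h earlier). 16 h at 37 C, then LiveBLAzer substrate for 2 h at room temperature in the dark; fluorescence read-out.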
# [7] = p53 small molecule agonists, cell-based qHTS assay with rat liver microsomes: qHTS cell viability counter screen (AID 1963580); note: nearly all actives have a fitted effect of over 45% in size
# Method in brief: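 p53RE-bla HCT-116 cells were exposed 16 h at 37 C to compounds with rat liver microsomes (0.5 mg/mL) and NADPH (0.5 mg/mL). Viability was measured in the same wells as ATP content by CellTiter-Glo luminescence.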
# [8] = p53 small molecule agonists, cell-based qHTS assay: qHTS cell viability counter screen (AID 1963581); note: nearly all actives have a fitted effect of over 45% in size
# Method in brief: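 p53RE-bla HCT-116 cells, compounds added 5 h after plating and incubated 16 h at 37 C. Cytotoxicity measured in the same wells as intracellular ATP by CellTiter-Glo luminescence after 30 min at room temperature.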
# [9] = target: 5-hydroxytryptamine receptor 2A (Homo sapiens) (UniProt P28223); assay: 5-hydroxytryptamine receptor 2A (HTR2A) small molecule antagonists, cell-based qHTS assay (AID 1963586); note: nearly all actives have a fitted effect of over 45% in size
# 5-hydroxytryptamine receptor 2A (Homo sapiens), sequence (P28223 whole entry, looked up): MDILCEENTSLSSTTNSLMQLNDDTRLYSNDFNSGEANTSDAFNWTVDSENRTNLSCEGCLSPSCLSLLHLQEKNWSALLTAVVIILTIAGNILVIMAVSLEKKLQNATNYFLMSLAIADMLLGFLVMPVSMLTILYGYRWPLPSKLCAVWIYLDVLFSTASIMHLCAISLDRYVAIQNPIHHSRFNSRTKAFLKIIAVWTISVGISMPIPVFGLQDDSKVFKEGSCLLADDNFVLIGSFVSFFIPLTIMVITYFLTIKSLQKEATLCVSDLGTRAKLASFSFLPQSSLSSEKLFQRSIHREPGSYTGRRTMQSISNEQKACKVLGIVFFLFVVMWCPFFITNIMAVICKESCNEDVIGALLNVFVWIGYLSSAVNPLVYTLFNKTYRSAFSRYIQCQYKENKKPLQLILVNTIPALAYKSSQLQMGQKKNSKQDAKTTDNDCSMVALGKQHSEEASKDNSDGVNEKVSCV
# Method in brief: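 Antagonist-mode intracellular calcium assay: DOI (4 nM) added after 5 min compound pre-incubation at room temperature to dye-loaded HTR2A-CHO cells. Fluorescence followed for 3 min, sampled every second.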
# [10] = target: 5-hydroxytryptamine receptor 2A (Homo sapiens) (UniProt P28223); assay: 5-hydroxytryptamine receptor 2A (HTR2A) small molecule agonists, cell-based qHTS assay (AID 1963587); note: nearly all actives have a fitted effect of over 30% in size
# Method in brief: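 CHO cells stably expressing human HTR2A, plated 18 h, loaded with calcium dye 1 h at 37 C. Agonist mode: compounds added and intracellular calcium fluorescence recorded kinetically for 2 min at 1 sec intervals.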
# [11] = target: Muscarinic acetylcholine receptor M1 (Homo sapiens) (UniProt P11229); assay: Cholinergic receptor muscarinic 1 (CHRM1) small molecule antagonists, cell-based qHTS assay (AID 1963588); note: nearly all actives have a fitted effect of over 40% in size
# Muscarinic acetylcholine receptor M1 (Homo sapiens), sequence (P11229 whole entry, looked up): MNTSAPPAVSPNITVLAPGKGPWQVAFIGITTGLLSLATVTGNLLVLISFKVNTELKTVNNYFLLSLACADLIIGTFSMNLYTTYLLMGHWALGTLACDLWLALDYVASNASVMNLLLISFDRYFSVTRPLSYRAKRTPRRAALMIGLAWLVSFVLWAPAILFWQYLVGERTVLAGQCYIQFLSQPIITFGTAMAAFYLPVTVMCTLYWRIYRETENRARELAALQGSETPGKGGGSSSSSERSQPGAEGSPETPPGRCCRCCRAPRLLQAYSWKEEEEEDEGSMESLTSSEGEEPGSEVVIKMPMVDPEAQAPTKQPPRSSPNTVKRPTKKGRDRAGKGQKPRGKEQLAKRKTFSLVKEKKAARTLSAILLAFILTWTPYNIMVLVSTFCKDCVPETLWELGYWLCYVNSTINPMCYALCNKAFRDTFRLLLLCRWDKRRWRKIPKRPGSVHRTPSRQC
# Method in brief: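 CHRM1-CHO calcium-flux assay, antagonist mode. Cells were seeded 18 h, dye-loaded 1 h at 37 C and given compound for 5 min at RT, then acetylcholine was added at 50nM. FDSS fluorescence was read 3 min; 15 concentrations, three runs.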
# [12] = target: Muscarinic acetylcholine receptor M1 (Homo sapiens) (UniProt P11229); assay: Cholinergic receptor muscarinic 1 (CHRM1) small molecule agonists, cell-based qHTS assay (AID 1963589); note: nearly all actives have a fitted effect of over 35% in size
# Method in brief: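 CHO cells stably expressing human CHRM1 were loaded with calcium dye for 1 h at 37 C, then compound was added in agonist mode. Intracellular calcium fluorescence was followed kinetically at 1 s intervals. Fifteen concentrations were tested in three independent runs.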
# [13] = cAMP Responsive Elements (CRE) small molecule agonists, cell-based qHTS assay (AID 1963590)
# Method in brief: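 CRE-bla HEK 293T cells, 2,000/well in DMEM with 10% dialyzed FBS and 25 mM HEPES, pre-incubated 18 h at 37 C, then exposed to compound 3 h at 37 C. Beta-lactamase reporter read with LiveBLAzer B/G FRET substrate after 2 h at room temperature.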
# [14] = target: Beta-2 adrenergic receptor (Homo sapiens) (UniProt P07550); assay: Adrenergic beta2 receptor (ADRB2) small molecule antagonists, cell-based qHTS assay (AID 1963592); note: series mostly up to about 92 µM; nearly all actives have a fitted effect of over 50% in size
# Beta-2 adrenergic receptor (Homo sapiens), sequence (P07550 whole entry, looked up): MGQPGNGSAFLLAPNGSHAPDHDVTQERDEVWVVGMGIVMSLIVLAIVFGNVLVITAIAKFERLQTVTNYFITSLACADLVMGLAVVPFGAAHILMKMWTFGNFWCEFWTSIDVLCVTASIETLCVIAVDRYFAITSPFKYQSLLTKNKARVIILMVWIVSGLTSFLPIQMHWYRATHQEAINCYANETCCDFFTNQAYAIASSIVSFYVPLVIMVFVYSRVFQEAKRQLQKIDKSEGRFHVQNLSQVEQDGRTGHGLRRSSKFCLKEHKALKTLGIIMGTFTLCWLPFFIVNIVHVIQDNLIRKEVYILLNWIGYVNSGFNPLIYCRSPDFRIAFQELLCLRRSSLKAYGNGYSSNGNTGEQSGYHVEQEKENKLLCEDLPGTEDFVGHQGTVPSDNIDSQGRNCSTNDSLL
# Method in brief: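 Cells (CHO, stable ADRB2 overexpression) incubated 18-20hr at 37C; compounds added from DMSO; agonist mix (1nM isoproterenol, 100uM IBMX, 25uM Ro-20-1724) added; 0.5hr RT; d2-cAMP and anti-cAMP-cryptate added; 1hr RT; 665/615 nm read.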
# [15] = target: D(2) dopamine receptor (Homo sapiens) (UniProt P14416); assay: Dopamine D2 receptor (DRD2) small molecule agonists, cell-based qHTS assay (AID 1963594); note: nearly all actives have a fitted effect of over 35% in size
# D(2) dopamine receptor (Homo sapiens), sequence (P14416 whole entry, looked up): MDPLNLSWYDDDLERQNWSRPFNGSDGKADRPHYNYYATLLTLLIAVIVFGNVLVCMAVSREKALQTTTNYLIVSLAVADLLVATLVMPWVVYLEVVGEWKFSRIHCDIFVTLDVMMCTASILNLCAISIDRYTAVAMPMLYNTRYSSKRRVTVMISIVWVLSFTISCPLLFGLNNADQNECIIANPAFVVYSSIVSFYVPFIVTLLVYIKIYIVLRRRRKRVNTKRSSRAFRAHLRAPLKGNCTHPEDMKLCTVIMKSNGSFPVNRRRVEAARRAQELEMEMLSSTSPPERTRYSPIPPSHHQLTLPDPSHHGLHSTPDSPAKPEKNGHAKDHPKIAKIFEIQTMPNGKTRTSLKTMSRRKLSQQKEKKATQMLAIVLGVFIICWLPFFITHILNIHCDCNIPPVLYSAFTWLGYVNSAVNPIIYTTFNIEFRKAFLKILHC
# Method in brief: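 HEK293 cells stably expressing human DRD2, pre-treated with PDE inhibitor Ro20-1724 (0.1 mM final) and compound 10 min at room temperature, then stimulated with NKH477 (200nM […]) for 30 min. cAMP read by HTRF (665/620 nm).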
# [16] = target: D(2) dopamine receptor (Homo sapiens) (UniProt P14416); assay: Dopamine D2 receptor (DRD2) small molecule antagonists, cell-based qHTS assay (AID 1963595; active = well fitted inhibition curve with a large enough effect in the signal ratio in the repeat runs, with a control signal flat; the % refers to the signal ratio)
# Method in brief: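 Antagonism was scored as restored cAMP in HEK293-DRD2 cells. These cells were stimulated with 200 nM NKH477 and 12 nM quinpirole for 30 min at room temperature, in the presence of 0.1 mM Ro20-1724.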
# [17] = p53 small molecule agonists, cell-based qHTS assay (AID 1963582; active = well fitted activation curve with a large enough effect in the signal ratio in the repeat runs, not every such curve was filed as active; the % refers to the signal ratio)
# Method in brief: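 p53RE-bla reporter cells, compounds added in DMSO after 5 h plating, incubated 16 h at 37 C. Beta-lactamase read via 2 h room-temperature LiveBLAzer B/G FRET substrate, fluorescence intensity.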
# [18] = cAMP Responsive Elements (CRE) small molecule antagonists, cell-based qHTS assay (AID 1963591; active = well fitted inhibition curve with a large enough effect in the signal ratio in the repeat runs, not every such curve was filed as active; the % refers to the signal ratio)
# Method in brief: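 CRE-bla HEK293T cells plated 18 h, then given compound plus NKH477 at 0.25 uM final for 3 h at 37C. Beta-lactamase reporter read with LiveBLAzer B/G FRET substrate after 2 h at room temperature.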
# [19] = target: Beta-2 adrenergic receptor (Homo sapiens) (UniProt P07550); assay: Adrenergic beta2 receptor (ADRB2) small molecule agonists, cell-based qHTS assay (AID 1963593);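 note: CHO cells stably overexpressing human ADRB2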
# Method in brief: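 CHO cells stably over-expressing ADRB2 were plated overnight at 37C, then dosed with compounds plus a stimulation mix containing 100uM IBMX and 25uM Ro-20-1724 for 0.5hr at room temperature. cAMP was measured by HTRF competition, 1hr.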
# [20] = p53 small molecule agonists, cell-based qHTS assay with human liver microsomes: qHTS cell viability counter screen (AID 1963579); note: nearly all actives have a fitted effect of over 45% in size
# Method in brief: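 Metabolic activation used human liver microsomes and NADPH, both 0.5 mg/mL final, over 16 hours at 37 C on p53RE-bla cells (4,000/well). Cytotoxicity measured by CellTiter-Glo luminescence, 30 min at room temperature.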
smiles,measurement,setting,value
c1ccc(CNCCNCc2ccccc2)cc1,Potency,[1],inactive
same,Potency,[2],inactive
same,outcome,[3],inactive
same,outcome,[4],inactive
same,Potency,[5],inactive
same,Potency,[6],inactive
same,Potency,[7],inactive
same,Potency,[8],inactive
same,Potency,[9],inactive
same,Potency,[10],inactive
same,Potency,[11],inactive
same,Potency,[12],inactive
same,Potency,[13],inactive
same,Potency,[14],inactive
same,Potency,[15],inactive
same,Potency,[16],inactive
Nc1ccc(S(=O)(=O)Nc2ccnn2-c2ccccc2)cc1,"activity change, negative = cytotoxicity",[1],8.64% [at 19 µM]
same,"activity, positive = activation",[2],4.54% [at 19 µM]
same,activation,[3],15% [at 15.8 µM]
same,activation,[4],0.406% [at 11.8 µM]
same,activation,[6],0.115% [at 13.6 µM]
same,"activity change, negative = cytotoxicity",[7],-1.12% [at 13.5 µM]
same,"activity change, negative = cytotoxicity",[8],-3.47% [at 13.5 µM]
same,activation,[17],1.07% [at 13.5 µM]
same,activation,[13],-0.057% [at 19 µM]
same,"activity change, negative = inhibition",[18],0.401% [at 18.9 µM]
same,"activity change, negative = inhibition",[14],0.77% [at 19 µM]
same,Potency,[19],inactive
same,activation,[15],-21.6% [at 19 µM]
same,"activity change, negative = inhibition",[16],1.2% [at 18.9 µM]
O=C(OCc1ccccc1)C(=O)OCc1ccccc1,Potency,[1],inactive
same,Potency,[2],inactive
same,outcome,[3],inactive
same,outcome,[4],inactive
same,Potency,[6],inactive
same,Potency,[20],inactive
same,Potency,[7],inactive
same,Potency,[8],inactive
same,Potency,[17],inactive
same,Potency,[10],inactive
same,Potency,[11],inactive
same,Potency,[12],inactive
same,Potency,[13],inactive
same,Potency,[18],inactive
same,Potency,[19],inactive
C#CC(C)(CC)OC(=O)c1ccccc1C(=O)O (stereo not drawn),Potency,[1],inactive
same,Potency,[2],inactive
same,outcome,[4],inactive
same,Potency,[5],inactive
same,Potency,[6],inactive
same,Potency,[20],inactive
same,Potency,[7],inactive
same,Potency,[8],inactive
same,Potency,[17],inactive
same,Potency,[9],inactive
same,Potency,[10],inactive
same,Potency,[11],inactive
same,Potency,[13],inactive
same,Potency,[18],inactive
same,Potency,[14],inactive
same,Potency,[16],inactive
CC(=O)C(C)=O,Potency,[1],inactive
same,Potency,[2],inactive
same,outcome,[3],inactive
same,Potency,[5],inactive
same,Potency,[6],inactive
same,Potency,[20],inactive
same,Potency,[8],inactive
same,Potency,[17],inactive
same,Potency,[9],inactive
same,Potency,[10],inactive
same,Potency,[11],inactive
same,Potency,[12],inactive
same,Potency,[13],inactive
same,Potency,[18],inactive
same,Potency,[14],inactive
same,Potency,[19],inactive
same,Potency,[15],inactive
CC(=O)OC1CCCCC1C(C)(C)C (stereo not drawn),Potency,[1],inactive
same,Potency,[2],inactive
same,outcome,[3],inactive
same,outcome,[4],inactive
same,Potency,[5],inactive
same,Potency,[20],inactive
same,Potency,[7],inactive
same,Potency,[8],inactive
same,Potency,[9],inactive
same,Potency,[10],inactive
same,Potency,[11],inactive
same,Potency,[12],inactive
same,Potency,[13],inactive
same,Potency,[14],inactive
same,Potency,[19],inactive
same,Potency,[15],inactive
same,Potency,[16],inactive
Nc1cc(C(=O)O)c(O)c(S(=O)(=O)O)c1,Potency,[1],inactive
same,Potency,[2],inactive
same,outcome,[3],inactive
same,outcome,[4],inactive
same,Potency,[6],inactive
same,Potency,[20],inactive
same,Potency,[7],inactive
same,Potency,[8],inactive
same,Potency,[17],inactive
same,Potency,[9],inactive
same,Potency,[10],inactive
same,Potency,[11],inactive
same,Potency,[12],inactive
same,Potency,[18],inactive
same,Potency,[14],inactive
same,Potency,[15],inactive
same,Potency,[16],inactive
c1cc(N(CC2CO2)CC2CO2)ccc1Cc1ccc(N(CC2CO2)CC2CO2)cc1 (stereo not drawn),Potency,[1],43.3 µM (active)
same,Potency,[2],21.7 µM (active)
same,outcome,[3],inactive
same,outcome,[4],inactive
same,Potency,[6],inactive
same,Potency,[20],inactive
same,Potency,[8],inactive
same,Potency,[10],inactive
same,Potency,[12],inactive
same,Potency,[14],inactive
same,Potency,[15],inactive
